# Results: PubChem BioAssay AID504327 (National Center for Advancing Translational Sciences (NCATS), 2011)
# Out of some 390,000 compounds screened, about 820 (0.21%) were called active. Another 3% or so got no clear call; they are omitted. This excerpt belongs to a sample that is enriched for actives. A number with no mark means an inactive call. The call rests on the fitted dose curve; in most records, active means well fitted inhibition curve with a large enough effect; inconclusive means small, poorly fitted or top-dose-only effect, or another doubt; inactive means no such curve, though single readings can be large or run the other way.
# Target: Histone acetyltransferase KAT2A (Homo sapiens) (UniProt Q92830)
# Sequence (Q92830 whole entry, looked up): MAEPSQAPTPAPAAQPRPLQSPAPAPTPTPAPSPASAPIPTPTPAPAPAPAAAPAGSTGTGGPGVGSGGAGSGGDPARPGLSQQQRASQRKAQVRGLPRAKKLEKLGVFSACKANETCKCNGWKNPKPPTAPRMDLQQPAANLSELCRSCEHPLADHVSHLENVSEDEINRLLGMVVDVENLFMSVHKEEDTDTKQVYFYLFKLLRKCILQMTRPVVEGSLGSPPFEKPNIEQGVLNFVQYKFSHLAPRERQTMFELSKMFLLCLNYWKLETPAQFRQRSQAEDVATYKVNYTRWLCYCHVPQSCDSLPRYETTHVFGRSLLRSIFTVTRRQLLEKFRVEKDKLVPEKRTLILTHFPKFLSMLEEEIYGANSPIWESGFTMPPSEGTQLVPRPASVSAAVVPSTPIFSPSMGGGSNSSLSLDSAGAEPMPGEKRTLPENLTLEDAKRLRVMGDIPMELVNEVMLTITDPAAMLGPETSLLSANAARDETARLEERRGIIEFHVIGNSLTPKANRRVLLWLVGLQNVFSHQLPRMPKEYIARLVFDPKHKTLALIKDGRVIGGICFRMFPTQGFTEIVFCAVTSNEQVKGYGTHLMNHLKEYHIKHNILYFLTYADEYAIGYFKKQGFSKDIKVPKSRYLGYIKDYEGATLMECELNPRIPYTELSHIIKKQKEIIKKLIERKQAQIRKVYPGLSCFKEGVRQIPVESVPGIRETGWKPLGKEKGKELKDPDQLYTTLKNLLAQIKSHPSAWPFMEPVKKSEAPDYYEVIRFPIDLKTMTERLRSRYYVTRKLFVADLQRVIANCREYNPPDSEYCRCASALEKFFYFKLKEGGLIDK
# Experiment: qHTS Assay for Inhibitors of GCN5L2
# Details: GCN5L2 HAT assay, ThioGlo1 CoA-SH fluorescence; series mostly up to 58.9 µM; activity change, negative = inhibition: at the top concentration
# How it was run: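 Free CoA generated was detected with ThioGlo1 (50uM) fluorescence at Ex340nm/Em540nm, read immediately and after 20 min at room temperature. Enzyme, 20 nM in HEPES pH 7.5 buffer, saw compounds 15 min before adding 75uM H3(1-25) peptide and 70uM acetyl-CoA.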
# On the % scale 0 is the no-effect control and ±100 the full control effect; potency means the concentration at half of the fitted maximal effect.
SMILES,"activity change, negative = inhibition",Potency
CC(=O)N1CCN(C(=O)c2cc(-c3ccc(Cl)s3)nc3ccccc23)CC1,-8.36%,
O=Cc1c(N2CCN(c3cccc(Cl)c3)CC2)nc2ccccn2c1=O,0.398%,
Cc1ccc(C)n1C(Cc1ccccc1)C(=O)O (stereo not drawn),,22.4 µM (active)
CC(C)(C)C(=O)Nc1ccc(-c2cn3cccnc3n2)cc1,-29.9%,
COc1ccc(C(=O)N2CCC3(CC2)CCN(c2ccccn2)CC3)cc1,7.2%,
COc1ccc(CNC(=O)C(Cc2ccccc2)n2cccc2)cc1 (stereo not drawn),-4.02%,
CC(C)=CC1C(C(=O)O)C1(C)C (stereo not drawn),-4.75%,
O=C(c1ccc(S(=O)(=O)N2CCCC2)cc1)N1CCN(c2ccccc2F)CC1,-15.7%,
CC(=O)N1CCN(C(=O)c2cc(-c3ccc(C)o3)nc3ccccc23)CC1,,20 µM (active)
COCCn1c(=O)c(CCc2ccccc2)nc2cncnc21,-6.53%,
COc1ccc(S(=O)(=O)N2CCN(c3ccc(F)cc3)CC2)cc1-c1noc(C)n1,-5.52%,
C=C1C(=O)C23C(O)C1CCC2[C@]12COC3(O)C(O)C1C(C)(C)CC[C@H]2O (stereo partly drawn),-7.65%,
O=c1c(CCc2ccccc2)nc2cnc(N3CCNCC3)nc2n1Cc1cccs1,-17.2%,
CC(N)(C(=O)O)c1ccc(-c2nn[nH]n2)cc1 (stereo not drawn),2.68%,
NC(=O)C(=O)N/N=C/c1ccc([N+](=O)[O-])o1,16.5%,
O=C(c1cccnc1)N(c1cc2sc(=O)oc2c2ccccc12)S(=O)(=O)c1ccccc1,,31.6 µM (active)
COCCNC(=O)Nc1ccc2nc(-c3ccco3)c(-c3ccco3)nc2c1,,17.8 µM (active)
CCOC(=O)C1=C(C)Nc2sc(C(=O)c3ccc(Br)cc3)c(N)c2C1c1ccc(C(=O)OC)cc1 (stereo not drawn),-19.5%,
Cc1ccc(S(=O)(=O)N2CCN(C(=O)c3ccccc3-c3nc4ccccc4s3)CC2)c(C)c1,1.58%,
Oc1c(Cl)cc(Cl)c(Cl)c1Cc1c(O)c(Cl)cc(Cl)c1Cl,,12.6 µM (active)
COC(=O)c1sc2[nH]c(=S)n(N)c(=O)c2c1C,-14.2%,
O=C1C(c2ccccn2)=[N+]([O-])c2ccccc21,-19%,
COc1cc2c(cc1OC)[C@@H](Cc1cc(OC)c(OC)c(OC)c1)[N+](C)(CCCOC(=O)CC/C=C/CCC(=O)OCCC[N+]1(C)CCc3cc(OC)c(OC)cc3[C@H]1Cc1cc(OC)c(OC)c(OC)c1)CC2 (stereo partly drawn),-0.503%,
O=C(Oc1cc(OC(=O)c2ccccc2)c2c(c1)OC(c1ccc(OC(=O)c3ccccc3)c(OC(=O)c3ccccc3)c1)[C@@H](OC(=O)c1ccccc1)C2)c1ccccc1 (stereo partly drawn),6.73%,

SMILES,"activity change, negative = inhibition",Potency
O=C(O)CCC(=O)O,21.2%,
CCOC(=O)C(Cc1ccc(N)cc1)N1C(=O)c2ccccc2C1=O (stereo not drawn),-5.43%,
O=C1C(c2[nH]c3ccccc3c2O)=Nc2ccccc21,-21.1%,
COc1ccc(CNc2ncncc2-c2ccccc2OC)c(OC)c1,-13.3%,
COc1cccc(Cn2c(=O)cnc3cncnc32)c1,-10.4%,
COc1ccc(N2CCN(S(=O)(=O)c3ccc(-c4coc(C)n4)cc3)CC2)cc1,-1.94%,
FC(F)(F)Oc1ccc(-c2cn3cccnc3n2)cc1,-8.87%,
COc1ccc(N2CCN(S(=O)(=O)c3ccc4c(c3)NC(=O)C(C)C(=O)N4)CC2)cc1 (stereo not drawn),-3.08%,
CC1O[C@@H](Oc2c(-c3ccc(O)c(O)c3)oc3cc(O)cc(O)c3c2=O)C(O)C(O)C1O (stereo partly drawn),10.8%,
Oc1ccc(Cl)c2c1CCC2,-11.3%,
Cc1ccc(Cl)cc1NC(=O)C(C)n1nnc2sc(-c3ccccc3)cc2c1=O (stereo not drawn),,31.6 µM (active)
CC1CC2C3CCC4=CC(=O)C=C[C@]4(C)[C@@]3(F)[C@@H](O)C[C@]2(C)[C@@]1(O)C(=O)CO (stereo partly drawn),-2.41%,
Cc1ccc(C2C(C#N)C(C#N)N3CCCN23)cc1 (stereo not drawn),,22.4 µM (active)
COc1ccc(-c2cn3cccnc3n2)cc1,,31.6 µM (active)
C=C(C)C1CC=C(CO)CC1 (stereo not drawn),,inactive
CC(=O)NC(=O)c1ccccc1O,-2.65%,
COc1c2c(cc3occ(-c4ccc5c(c4)OCO5)c(=O)c13)OC(C)(C)C=C2,-15.3%,
CC(C)[C@H]1CC[C@@H](C)C[C@H]1O,5.9% [at 0.501 µM],
O=C(c1ccncc1)N1CCC2(CCN(Cc3cc(C(F)(F)F)cc(C(F)(F)F)c3)CC2)CC1,-0.448%,
COc1ccc(CCCOC(Cn2ccnc2)c2ccc(OC)cc2)cc1 (stereo not drawn),,inactive
COc1ccc(-c2nc3cnc(OC)nc3n(Cc3ccc(F)cc3)c2=O)cc1,-23.8%,
COC(=O)N1CCC2(CCCN(c3ccncc3)C2)CC1,-8.99%,
Cc1cccn2c(=O)c(C=O)c(Nc3ccc(S(N)(=O)=O)cc3)nc12,-4.25%,
CC1(C)C=CC(=O)[C@]2(C)C1CC(=O)[C@]1(C)C2CC[C@@]2(C)C(c3ccoc3)OC(=O)C3OC321 (stereo partly drawn),23.3%,
